The entries come from a sample that favours the strongest signals as a whole.

What all share (test): glycan array binding signal (z-score within array); higher = stronger binding
Common to all, as to details: glycan notation: IUPAC condensed, linker removed

In test [1] the target is Fuc(a1-2)Gal(b1-4)[Fuc(a1-3)]GlcNAc(b1-3)Gal(b1-4)[Fuc(a1-3)]GlcNAc(b1-3)Gal(b1-4)[Fuc(a1-3)]GlcNAc. In outline: (§1)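 Negative Z-scores can be read as non-binding. The Z-score is calculated within each array and then averaged across arrays of one protein sequence at different concentrations or buffers and across linkers. Arrays, 3228 in all, were curated from the Consortium for Functional Glycomics database and kept only where the protein sequence was available.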

The target in test [2] is Gal(a1-3)Gal. An outline of the steps:
as §1

Test [3] has as its target Gal(b1-3)GlcNAc(b1-3)Gal(b1-4)GlcNAc. In outline: as §1
Test [4] has as its target Gal3S(b1-3)GlcNAc. An outline of the steps:
as §1

Test [5] addresses Gal6S(b1-4)GlcNAc. An outline of the steps:
as §1

The target of test [6] is Glc(a1-4)Glc. In outline: as §1
Test [7] concerns the target Glc(a1-6)Glc(a1-6)Glc. An outline of the steps: as §1
The target in test [8] is Glc(b1-4)Glc. In outline: as §1
Test [9] deals with GlcNAc(b1-4)GlcNAc(b1-4)GlcNAc. In outline: as §1
Test [10] deals with Man(a1-2)Man(a1-2)Man(a1-6)[Man(a1-3)]Man. An outline of the steps: as §1
Test [11] has as its target Neu5Ac(a2-3)Gal. In outline:
as §1

For test [12], the target named is Neu5Ac(a2-3)[Neu5Ac(a2-6)]GalNAc. In outline:
as §1

Test [13] has as its target Neu5Ac(a2-6)Gal(b1-4)GlcNAc(b1-3)Gal(b1-4)[Fuc(a1-3)]GlcNAc(b1-3)Gal(b1-4)[Fuc(a1-3)]GlcNAc. In outline: as §1
In test [14] the target is Neu5Ac(a2-8)Neu5Ac(a2-8)Neu5Ac(a2-8)Neu5Ac(a2-3)[GalNAc(b1-4)]Gal(b1-4)Glc. In outline:
as §1

The target in test [15] is Neu5Ac(b2-6)Gal(b1-4)GlcNAc. In outline: as §1
In test [16] the target is Neu5Gc(a2-6)Gal(b1-4)GlcNAc. In outline: as §1

B1: FaeGab (Escherichia coli) (protein)
chain: WMTGDFNGSVDIGGSITADDYRQKWEWKVGTGLNGFGNVLNDLTNGGTKLTITVTGNKPILLGRTKEAFATPVSGGVDGIPQIAFTDYEGASVKLRNTDGETNKGLAYFVLPMKNAEGTKVGSVKVNASYAGVFGKGGVTSADGELFSLFADGLRAIFYGGLTTTVSGAALTSGSAAAARTELFGSLSRNDILGQIQRVNANITSLVDVAGSYREDMEYTDGTVVSAAYALGIANGQTIEATFNQAVTTSTQWSAPLNVAITYY
Regarding B1, the “glycan array binding signal (z-score)” value in [1] was -0.302; in test [2], 0.089; in test [3] it was -0.347; in [4], -0.012; in test [5], -0.201; in test [6], 8.87. Moreover, the “glycan array binding signal (z-score)” value in test [7] is 10.2; in test [8] it was 4.4; in test [9] it was 0.132; in [10] it was 1.91; in test [11], -0.477; in [12], -0.489. Further, the “glycan array binding signal (z-score)” value in [13] is -0.433; in test [14], -0.352; in test [15] it was -0.473; in test [16], -0.5.

Values taken from the supplement of paper PMC8728848.
